Unmarked numbers belong to inactive results. The rule behind the calls is not given here.
Test: Vero 76 cell cytotoxicity, dose response, cytotoxicity control for VEEV inhibitor project, set 9 (AID 651930)
Settings: Vero 76 cytotoxicity; series mostly up to 25 µM; viability: at the top concentration

| SMILES | viability |
| --- | --- |
| COc1ccc(NC(=O)c2cc([N+](=O)[O-])ccc2N=C2CN(C)CCN2C)cc1 | 90.4% [at 5 µM] |
| O=c1c2cc([N+](=O)[O-])ccc2nc(C2CCNCC2)n1-c1ccccc1 | 82.6% |
| CCN1CCN(C)CC1=Nc1ccc([N+](=O)[O-])cc1C(=O)Nc1ccccc1 | 93.7% [at 50 µM] |
| COc1ccc(-n2c(CN3CCNCC3)nc3ccc([N+](=O)[O-])cc3c2=O)cc1 | 85.9% |
| COc1ccc(Nc2nc(=O)c3cccnc3s2)cc1 | 91.2% [at 50 µM] |
| CCN1CCN(Cc2nc3ncccc3c(=O)n2-c2ccccc2)CC1 | 94.2% |
| CCN1CCN(CC2Nc3ccc([N+](=O)[O-])cc3C(=O)N2c2ccccc2F)CC1 (stereo not given) | 86% |
| O=c1nc(Nc2ccc(OCc3ccccc3)cc2)sc2ncc([N+](=O)[O-])cc12 | 96.3% |
| O=c1c2cc([N+](=O)[O-])ccc2nc(CN2CCNCC2)n1-c1ccsc1 | 84.1% |
| CCN1CCN(C(c2nc3ncc([N+](=O)[O-])cc3c(=O)n2-c2ccccc2)C(c2nc3ncc([N+](=O)[O-])cc3c(=O)n2-c2ccccc2)N2CCN(CC)CC2)CC1 (stereo not given) | 95.6% |
| CNCCN(C)Cc1nc2ccc(C#N)cc2c(=O)n1-c1ccccc1F | 90.3% [at 50 µM] |
| O=c1nc(Nc2ccccc2OCc2ccccc2)sc2ncccc12 | 92.6% |
| CCN1CCN(Cc2nc3c([N+](=O)[O-])cccc3c(=O)n2-c2ccccc2)CC1 | 84.3% |
| CCN1CCN(Cc2nc3ccc([N+](=O)[O-])cc3c(=O)n2C)CC1 | 85.9% |
| CCN1CCN(Cc2nc3ccc(-c4nn[nH]n4)cc3c(=O)n2-c2ccccc2)CC1 | 86.7% [at 50 µM] |
